According to the supplement of paper PMC6555819:

Experiments:
Assay in all cases: PBM binding z-score (relative to random genomic background probes); higher = stronger binding; sequences stand for … in GC…GCGATTGACAGCGTAGAATGAAGG
[1] = tested on: RARb homodimer (NR concentration 270 nM)
How it was run: (§1)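 For binding z-scores, the reference was random background probes on custom Agilent 4×180K protein-binding microarrays. These arrays were incubated 1 h with ligand-free nuclear receptor dimers in PBS pH 7.4, 2% milk, 0.02% Triton X-100, 1 mM DTT, 0.2 mg/mL BSA and 0.4 mg/ml salmon testes DNA. Fluorescence was scanned after antibody detection of each partner (one per run) and regression-normalized.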

[2] = tested on: RARg:RXRa (NR concentration 270 nM, RXRa partner concentration 90 nM)
How it was run: as §1

[3] = tested on: RARg homodimer (NR concentration 270 nM)
How it was run: as §1

[4] = tested on: RXRa DBDmut IVT, anti-RXR (DBD mutation: RXRa K156A/R161A, NR concentration 90 nM)
How it was run: as §1

[5] = tested on: RXRa homodimer (NR concentration 180 nM)
How it was run: as §1

[6] = tested on: THRa:RXRa (NR concentration 90 nM, RXRa partner concentration 90 nM)
How it was run: as §1

[7] = tested on: THRa homodimer (NR concentration 90 nM)
How it was run: as §1

[8] = tested on: VDR homodimer (NR concentration 270 nM)
How it was run: as §1

Sequence	PBM binding z-score [1]	PBM binding z-score [2]	PBM binding z-score [3]	PBM binding z-score [4]	PBM binding z-score [5]	PBM binding z-score [6]	PBM binding z-score [7]	PBM binding z-score [8]
TCTAGTTGGTAACGGAGGTCACACACGACGGGTA	4.04	3.79	3.14	0.917	4.14	3.54	2.41	2.47
CCTGCTAGGTCATGGCCAGCTAATCTACAGTATG	3.06	3.9	4.02	1.3	2.92	3.02	0.915	0.188
TCATATAGGTAAATGTTAGGTGAAAGTCCGATCT	0.881	0.623	0.326	2.12	1.09	2.51	1.58	0.982
CAAACTAGGTAACGAAAGGTCAAAGTCGAATGAC	4.76	5.68	5.08	1.05	6.35	4	1.16	2.25
ATATGTAGGTTAAGGGTCAGTCAGGTTGGTTCGC	3.81	4.01	3.14	1.4	4.19	2.78	1.68	2.75
TCTAGTTGGTCAAAGTTCACACACTCGAAATGCG	4.37	4.88	4.04	2.68	4.73	2.62	1.04	4.58
CCAGACAGTTGAAAGGTAACTCAGTCTGGTACGC	0.351	0.456	0.357	0.511	0.993	0.38	-0.129	-0.355
TCTTGTAGTTCAAAGGTTAAGAAAGCCGAAGCCT	2.54	4.81	2.39	2.69	6.78	2.53	-0.0884	1.9
CTACCGAGGTGAACAAGGTCGTTGATTACTATTC	2.25	2.19	1.74	1.74	2.4	3.6	2.43	3.13
AGCTCTAGGTAAAGATAGTTCAGTGAATGCAAAT	1.34	0.3	0.62	-0.0733	0.094	0.782	0.107	0.592
TCATATAGGTAAAGGTGTAAGTCGAACGATATGA	-0.352	0.365	0.406	0.642	0.621	-0.275	-0.761	-0.275
GCTAGCAGGCCATTTGGGTCGCTCAATGACGGGC	-0.128	-0.381	-0.146	-0.286	-0.42	-0.00184	-0.914	-0.635
CGAACTATGTCATTGACAGGACAGTGAATAGTAA	0.32	0.772	0.637	0.491	0.127	0.297	-0.398	0.0338
ATATGTAGGTTACATCCGGGTGATTCAGGCTATG	0.887	1.19	1.11	0.378	1.27	2.07	0.9	0.101
TTTGCTAGGTCAGTTGGTCAGCTAACGAGCTGCC	2.57	2.76	3.54	0.279	0.82	1.42	0.0567	-0.505
CGAACTAGGTCATCCAGGACAGTGCATACATTGA	3.21	4.04	4.52	2.45	2.88	3.65	2.06	2.29
CGTCCAAGGTCTTAGGAGGTCAGTGAAGACAGAT	3.12	2.51	2.68	0.709	2.01	4.13	1.15	1.33
GCTCGCAGGACAAGGTCAGAGCTTTGTCCGTAGA	2.58	2.71	2.74	0.16	2.1	2.5	1.09	-0.354
CCTCGGAGGACAGAAGGTGAGAGCTGTCCGCTTT	1.05	0.543	0.503	-0.26	-0.253	0.747	-0.514	-0.603

Sequence	PBM binding z-score [1]	PBM binding z-score [2]	PBM binding z-score [3]	PBM binding z-score [4]	PBM binding z-score [5]	PBM binding z-score [6]	PBM binding z-score [7]	PBM binding z-score [8]
GCTAGCAGGCAATTTGGGTCACTCAATGACGGGC	1.55	0.628	0.847	-0.416	0.683	2.76	0.687	-0.322
CCTACTGGGCCAACGTCATTGATCAGTCAAAGCA	0.446	-0.195	-0.0642	-0.651	-0.328	-0.204	-0.526	-0.545
ACTAGCAGGCCAAGTTTGGGTCACTCTAACAAAG	2.06	2.24	1.6	-0.0163	0.429	2.39	1.06	0.209
TCTGTTAGGTCAGTTGGTCAGCTAACGAGCTGCC	3.01	3.01	4.2	1.33	1.19	2.68	1.69	0.469
GGAACGAGGGCAAGTTGACAGCAGAGTTTGATGG	1.76	1.71	2.41	2.46	1.16	1.17	-0.0541	1.42
CCGACTGGGGCAAAAGTTACCATACTCAGTACGA	0.168	0.333	0.253	0.584	0.278	-0.144	-0.251	-0.248
CCTCGGAGGACAGAAGGTCACAGCTGTCCGCTTT	4.26	4.72	4.05	0.581	3.83	3.36	0.632	0.765
CTCGAAAGGTCGTGCTCAGGTGGGTATACCAAAC	2.65	4.38	3.96	1.68	4.59	2.57	0.504	1.08
CGAACTAGGTCATTGACAGGACAGTGAATAGTAA	2.71	4.63	4.21	2.33	2.61	2.98	0.802	0.793
ACAGACAGGTGTGTGAAGGTAACTCAGCTGGACG	-0.271	-0.0907	-0.134	-0.313	0.0111	-0.0622	-0.902	-0.49
ACTAGTTGGTCAGCTGAGGTCTCACACAATTCGG	1.08	0.511	0.774	0.296	0.296	2.7	0.829	-0.0195
CCGACTGGGGCAAAGGTTCCCATACTCAGTACGA	0.64	0.839	0.494	-0.0939	0.724	-0.141	-0.168	-0.00727
ACAGACAGGTGAGTGAAAGTAACTCAGCTGGACG	-0.349	0.188	0.291	-0.517	0.309	-0.377	-0.737	-0.536
ACTTACGGGTAAACGAGGTTATAGCACGCGTATA	1.12	0.939	0.812	0.819	1.57	3.64	0.765	1.45
TCTCGGAGGACCCGAAGGTCAGAGCTTTCCAGAG	2.83	2.16	1.76	-0.207	1.82	1.62	-0.184	-0.145
TCTAGTTGGTCAAAGGTCAGACACTCGAAATGCG	4.51	6.12	5.15	1.57	6.68	3.09	1.49	1.89
ACTATTAGTTGACTTAGGGCAACAGATACGACGC	0.775	0.939	1.03	0.406	0.426	1.48	0.0505	0.162
TCGTGTAGGTTACCAATGGGGCATTCAGCTTTCT	1.15	1.46	0.613	0.901	0.634	0.276	0.371	-0.0857
ATATGTATGTTAAGGGTCATTCAGGTTGGTTCGC	3.82	3.82	2.66	2.29	4.3	3.36	1.54	3.48

Sequence	PBM binding z-score [1]	PBM binding z-score [2]	PBM binding z-score [3]	PBM binding z-score [4]	PBM binding z-score [5]	PBM binding z-score [6]	PBM binding z-score [7]	PBM binding z-score [8]
TAGCCTAGGTCAGATCAGGCCAGTATACGCTATA	2.07	2.81	3.44	-0.202	1.41	4.36	0.219	-0.305
CAAACTAGCTCAAGAGGTCAAAGTCCGCTTCCCG	4.52	4.96	4.04	2.4	5.51	3.66	1.72	3.55
ATATGTAGGCTACATCCGGGTCATTCAGGCTATG	2.14	1.7	1.22	0.518	1.95	2.91	2.14	2.15
TAGCCTAGGTCATGGGACAGTATACCACGCGAAC	3.25	4.44	4.59	0.981	3.62	3.35	1.62	0.784
CCTTACGGGTCAATGTTATAGCACGGGTGGTACG	2.54	4.03	3.85	0.842	4.04	1.85	-0.227	0.834
GATACAGGGTCAAGGACAGAGTACGCGTATTGAT	3.58	5.67	5.78	2.36	6.51	3.85	2.14	2.72
GGAACGAGGGCATTCCAGTTGATAGCATGGCGAT	0.706	1.1	1.38	3.25	0.797	3.1	-0.0583	2.61
TCTCGCAGGCCAGAGGGTCACTCAAGAGGTACGG	2.75	2.79	2.32	0.313	2.76	1.73	0.0741	0.536
TAGCCTAGCTCATTGGGCCAGTATAGTACGCATC	-0.698	-0.5	-0.328	-0.683	-0.449	-0.611	-0.587	-0.87
TCTATTATTTGATTAGGGCAACCGAAACAGCGGA	0.742	0.671	0.596	1.27	0.751	0.898	1.07	1.47
TCTCGGAGGACACGAAGGGTCAGAGCTCGACATC	3.84	3.26	3.44	0.595	2.4	2.92	0.541	0.624
ATCTCAAGGTAACCAAGTTCAGTGAATGCCGAAC	1.51	1.21	1.06	1.01	0.816	2.24	1.06	3.2
AGAATGAGGTTATTAAGATCCGGGAATTGCGGTC	0.644	0.904	0.682	1.93	1.68	2.29	0.695	0.784
CCTACTGCGCCATCAGGTCATTGATATCAACGTT	2.85	1.59	1.53	1.5	1.3	3.49	3.56	2.17
AGAAGGAGGTTACCAAAGATCAGGGAAACGCTTG	1.11	1.66	1.54	-0.25	2.27	1.73	0.244	0.128
ATCTTTAGGTAAAAGTTCAGTGAATCCCGAGGAT	2.61	1.69	1.85	1.27	1.57	1.76	0.573	1.63
TCATATAGGTAAAAGGTGAACGTCGGTGTGGTAA	2.19	2.22	1.26	1.84	2.94	1.84	0.67	0.547
TCATATAGGTAAATGCTAGGTGTAAGTCCGATCT	-0.036	0.43	0.124	1.47	0.608	0.0134	0.0913	0.144
CCTGGTTGGTCAGGAGGTCACACACCGGATATGA	4.02	4.98	4.31	0.0446	4.57	3.37	2.1	2.44
